Experimental data as given in PubChem BioAssay AID1852 (Sanford-Burnham Center for Chemical Genomics, 2009).
In all, about 2,500 compounds went through this assay and about 1,100 (44%) were called active.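 Rule for the calls: active = inhibition above 50% at 4 µM in the single-point screen; inactive = inhibition of 50% or less.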 The set was probably picked from earlier hits. Some of the results follow.

Test: blockers of TNF-a NF-kB luciferase induction – cell-based, HEK293T NF-kB-Luc, luminescence, selectivity assay for NOD1/NOD2 signaling inhibitor project, primary screen (AID 1852)
Settings: TNF-a induced, 14 h, at 4 µM, active compounds read high
With `C/C(Cn1nnc([N+](=O)[O-])n1)=N\NC(=O)c1ccc(Cl)c(Cl)c1` the inhibition was 31.3% (inactive). In the case of `Brc1ccc2ncnc(Nc3cccc4ccccc34)c2c1`, the inhibition is reported as 104% (active). For `COc1ccc(N(C(=O)CCl)C(C(=O)NC2CCCCC2)c2cccnc2)cc1` (stereo unspecified), the inhibition was 87.1% (active). In the case of `Cc1csc(NC(=S)Nc2cccc(Cl)c2)n1`, the inhibition is reported as 100% (active). With `Cc1[nH]n(-c2ccccc2)c(=O)c1/C=N/NC(=O)c1cccc([N+](=O)[O-])c1` the inhibition was 76.8% (active). In the case of `Cn1c2ccccc2c(=O)c2c(=O)n(C3CCCCC3)c(-c3ccco3)nc21`, the inhibition is reported as 78.9% (active). In the case of `COc1cc(/C=C/c2ccc3cccc(O)c3n2)cc(OC)c1OC`, the inhibition is reported as 105% (active). With `O=C(N/N=C/c1ccccn1)c1ccc(Cl)cc1` the inhibition was -21.2% (inactive). In the case of `COCC1CCN(C(=O)c2cc(COc3ccc4ncccc4c3)on2)CC1`, the inhibition is reported as 40.2% (inactive). In the case of `C/C(=N\NC(=O)c1nnn(-c2nonc2N)c1-c1ccccc1)c1ccccc1O`, the inhibition is reported as 93.1% (active). For `Cc1ccc(-c2noc(CCCC(=O)NC3CCCCC3)n2)cc1`, the inhibition was 29.6% (inactive). In the case of `CCOc1cccc(/C=C/c2ccc3cccc(O)c3n2)c1O`, the inhibition is reported as 4.2% (inactive). In the case of `COc1cc(/C=C2\CCC/C(=C\c3ccc(O)c(OC)c3)C2=O)ccc1O`, the inhibition is reported as 9.3% (inactive). For `COC(=O)/C(=C\c1cc(OC)c(OC)c(OC)c1)c1nc2ccccc2[nH]1`, the inhibition was -13.3% (inactive). In the case of `Cc1ccc(C)c(S(=O)(=O)Nc2cc(SCC(=O)O)c(O)c3ccccc23)c1`, the inhibition is reported as 105% (active). With `C(=N\Nc1nc(-c2ccccn2)nc2ccccc12)/c1ccccc1` the inhibition was 78.9% (active). In the case of `Cc1cc(C(=O)CSc2nc3ccccc3c(=O)n2C)c(C)n1CC1CCCO1` (stereo unspecified), the inhibition is reported as 65.9% (active). For `COC(=O)c1ccc2nc(Nc3nc4c(F)cc(F)cc4s3)sc2c1`, the inhibition was 35.5% (inactive). In the case of `Cc1cccc(N2CCN(C(=O)CCCCCn3c(=S)[nH]c4ccc(N5CCOCC5)cc4c3=O)CC2)c1C`, the inhibition is reported as -10.2% (inactive). In the case of `O=C(Nc1nc2cc3c(cc2s1)OCCO3)C1=COCCO1`, the inhibition is reported as 22.7% (inactive). With `CCC(C)(C)c1ccc(Oc2ccc(N)cc2)cc1` the inhibition was 75.5% (active). In the case of `CS(=O)(=O)C1=NN2C(=N)/C(=C\c3ccc(OCCOc4ccccc4)cc3)C(=O)N=C2S1`, the inhibition is reported as -28.3% (inactive). For `Cc1cc(C(=O)Nc2ccccc2C(=O)O)ccc1NC(=O)COc1ccccc1Cl`, the inhibition was -11.7% (inactive). In the case of `O=C(c1cc(COc2ccc3ncccc3c2)on1)N1CCCCCC1`, the inhibition is reported as 31.2% (inactive). With `CN1CCN(c2ccc(C(CC(N)=O)NC(=O)c3ccccc3)cc2[N+](=O)[O-])CC1` (stereo unspecified) the inhibition was 10.7% (inactive). With `O=S(=O)(Nc1nc2ccccc2nc1Nc1ccc2c(c1)OCO2)c1ccc(F)cc1` the inhibition was 18% (inactive). For `O=C(Nc1ccccn1)C1CCN(c2ncnc3c2nc2n3CCCCC2)CC1`, the inhibition was 66.3% (active). In the case of `O=C(c1cc(COc2cccc3cnccc23)on1)N1CCC(c2ccccc2Cl)C1` (stereo unspecified), the inhibition is reported as 72.7% (active). In the case of `C/C(=N\NC(=O)c1cccc(Br)c1)c1ccccn1`, the inhibition is reported as 98% (active). With `COc1ccc(OC)c(Nc2nc(N)nc(CCl)n2)c1` the inhibition was 54.9% (active). In the case of `COCCCn1c(=O)c2sccc2n(Cc2cccc(C)c2)c1=O`, the inhibition is reported as 29.7% (inactive). For `COc1cccc(OCCn2cc(C=O)c3ccccc32)c1`, the inhibition was 42.4% (inactive). In the case of `COCCN(CC(=O)NC1CCCCC1)C(=O)/C=C/C(=O)c1ccc(OC)cc1O`, the inhibition is reported as 22.3% (inactive). For `Cc1ccc(-c2csc(NC(=O)C3=NN(c4ccccc4)C(=O)CC3)n2)cc1`, the inhibition was 38.6% (inactive). For `CSc1cccc(NS(=O)(=O)c2ccc(-c3coc(C)n3)cc2)c1`, the inhibition was 24.6% (inactive). With `C[n+]1c2n(c3ccccc31)N=C(c1cc(C(C)(C)C)c(O)c(C(C)(C)C)c1)CS2` the inhibition was 82.3% (active). For `CCOC(=O)COc1ccc2ccccc2c1/C=C/[N+](=O)[O-]`, the inhibition was 27.3% (inactive). In the case of `CCOC(=O)N1CCN(C(=O)c2ccc(Oc3ccc([N+](=O)[O-])cc3)cc2)CC1`, the inhibition is reported as -11.6% (inactive). In the case of `Cc1sc2ncnc(Sc3nnnn3-c3ccccc3)c2c1C`, the inhibition is reported as 89.8% (active). In the case of `O=C(CNc1cccc2ccccc12)N/N=C/c1ccc([N+](=O)[O-])o1`, the inhibition is reported as 34% (inactive). For `O=C(COc1ccc2c(-c3ccccc3)cc(=O)oc2c1)Nc1ccc(CCO)cc1`, the inhibition was 44.2% (inactive). With `O=C(Nc1ccccc1C(=O)O)c1cc(S(=O)(=O)Nc2cccc(F)c2)ccc1Cl` the inhibition was 58.9% (active). For `COc1ccc(O)c(CNn2c(-c3ccc(Br)cc3)nc3ccccc3c2=O)c1`, the inhibition was 12.6% (inactive). With `Cc1ccc(C(=O)NC(=C(Cl)Cl)S(=O)(=O)c2ccc(C)cc2)cc1` the inhibition was 4.6% (inactive). With `Oc1[nH]c2ccccc2c1N=Nc1nc(Nc2ccccc2)nc(N2CCOCC2)n1` the inhibition was 12.6% (inactive). With `Cc1oc(-c2cccc3ccccc23)nc1CN1CCN(c2ncnc3ccccc23)CC1` the inhibition was 43% (inactive). With `CCC(=O)Nc1ccc(C(=O)Cn2ncc(Cl)c(Cl)c2=O)cc1` the inhibition was 56.5% (active). With `Cc1ccc(NC(=O)C2CCN(c3ncnc4c3nc3n4CCCCC3)CC2)cc1Cl` the inhibition was 31.7% (inactive). For `CCOC(=O)C1=C(Cc2ccc(C)cc2)C(=O)c2ccccc2C1=O`, the inhibition was 61.3% (active). In the case of `COc1ccc(-c2csc(NC(=O)c3ccccc3NS(=O)(=O)c3ccc(F)c(F)c3)n2)cc1`, the inhibition is reported as 82.3% (active). With `Cc1onc(-c2ccccc2)c1C(=O)Nc1ncc([N+](=O)[O-])s1` the inhibition was 48.5% (inactive). With `O=C(c1ccc(Cn2c(=S)[nH]c3cc4c(cc3c2=O)OCO4)cc1)N1CCN(c2ncccn2)CC1` the inhibition was 59.2% (active). With `Cc1nnc(N2CCCC(C(=O)Nc3cc(F)ccc3F)C2)c2nn(-c3ccccc3)c(C)c12` (stereo unspecified) the inhibition was 95.7% (active). With `CCN(CC)S(=O)(=O)c1ccc(NC(=O)Nc2cccc(C(F)(F)F)c2)cc1` the inhibition was 10.5% (inactive). In the case of `Oc1c(C(c2ccc(Cl)cc2)N2CCCC2)cc(Cl)c2cccnc12` (stereo unspecified), the inhibition is reported as 20% (inactive). For `O=C(CCl)Nc1ccc(Sc2ccc(NC(=O)CCl)cc2)cc1`, the inhibition was 81.3% (active). With `Cc1ccc(-c2csc(N3CCN(CCCn4c(-c5ccncc5)nc5ccccc54)CC3)n2)cc1` the inhibition was -10.9% (inactive). For `Cc1ccc(-c2cc(C(=O)N/N=C/c3ccc([N+](=O)[O-])o3)c3ccccc3n2)o1`, the inhibition was 6.6% (inactive). For `CC(=O)NCCC(=O)N1CCc2c([nH]c3ccccc23)C1c1cccc(Cl)c1` (stereo unspecified), the inhibition was 6.2% (inactive). In the case of `COc1ccc(-c2cc3nc(CCl)[nH]c(=O)c3s2)cc1`, the inhibition is reported as 25.2% (inactive). With `CC1Cc2ccccc2N1C(=S)NC(=O)c1cccc(Br)c1` (stereo unspecified) the inhibition was 103% (active).
